In ChEMBL document CHEMBL1157539, “Thousands of chemical starting points for antimalarial lead identification” (Nature, 2010):
Values joined by “and” are separate entries in the source; they are usually repeats but may differ in a detail not shown here. Equal entries are not always repeated.

Tests used:
Type in all cases: functional
[1] = tested on: Plasmodium falciparum; test: GSK_TCMDC: Inhibition of Plasmodium falciparum 3D7 in whole red blood cells, using parasite LDH activity as an index of growth. Test compounds present at 2uM
[2] = tested on: Plasmodium falciparum; test: GSK_TCMDC: Inhibition of Plasmodium falciparum Dd2 in whole red blood cells, using parasite LDH activity as an index of growth. Test compounds present at 2uM
[3] = tested on: HepG2; test: GSK_TCMDC: Percent inhibition of human HepG2 cell line. Test compounds present at 10uM.

Row | SMILES | Inhibition [1] [%] | Inhibition [2] | Inhibition [3]
1 | Cc1[nH]c2ccc(O)cc2c1C1CCN(CC2CCN(C(=O)/C=C/c3ccc(Cl)c(Cl)c3)CC2)CC1 | 99 | 99% | 23%
2 | Cc1ccc(CC(C)NCC(O)c2cccc(Br)c2)cc1 (configuration not stated) | 99 | 97% | 7%
3 | CC(Cc1ccc(OCCOc2ccccc2)cc1)NCC(O)c1cccc(C(F)(F)F)c1 (configuration not stated) | 91 | 76% | 16%
4 | COc1nc(N)ncc1C(=O)NC1CN2CCC1CC2 (configuration not stated) | 92 | 0% | 26%
5 | O=C(O)/C=C\C(=O)O.OC1(c2ccc(Cl)c(C(F)(F)F)c2)CCN(CCOC2c3ccccc3CSc3ccc(Cl)cc32)CC1 (configuration not stated) | 95 | 58% | 3%
6 | CNCCCCCCc1ccc(CC(C)NCC(O)c2cccc(Cl)c2)cc1.Cl (configuration not stated) | 94 | 76% | 22%
7 | Cc1[nH]c2cc(Cl)ccc2c1C1=CCN(CCCCC2(C)C(=O)Nc3ccccc32)CC1 (configuration not stated) | 94 | 90% | 0%
8 | O=C(/C=C/c1ccc([N+](=O)[O-])cc1)NC1CCC(CN2CCC(c3c[nH]c4ccccc34)CC2)CC1 (configuration not stated) | 100 | 61% and 81% | 30% and 34%
9 | O=C(O)C(F)(F)F.OC1(CNCc2ccccc2)CCN(CCc2c[nH]c3ccc(F)cc23)CC1 | 100 | 4% | 39%
10 | Cc1ccc(C[C@@H](C)NC[C@H](O)c2cccc(C(F)(F)F)c2)cc1.O=C(O)/C=C/C(=O)O | 100 | 79% | 10%
11 | Br.CC[C@H]1CN2CCc3cc(OC)c(OC)cc3[C@@H]2C[C@@H]1C[C@H]1NCCc2c1cc(OC)c(O)c2I | 100 | 100% | 54%
12 | COc1cc(NCCCNC(=O)c2cn(Cc3ccccc3)c3ccccc23)nc2ccccc12 | 100 | 66% | 13%
13 | Cl.O=C(CNC1CCCCC1)c1ccc(O)c(O)c1 | 100 | 99% | 61%
14 | Fc1ccc(N(c2nc(-c3cc(F)cc(C(F)(F)F)c3)cs2)C2CCNCC2)cc1.O=C(O)C(F)(F)F | 95 | 10% | 35%
15 | COc1cccc(CN2CCC(CCOC(c3ccccc3)c3ccc(Cl)cc3)CC2)c1O (configuration not stated) | 99 | 100% | 22%
16 | CC[C@H]1CN2CC[C@@H]1C[C@H]2[C@H](O)c1cc(-c2ccc(Cl)c(Cl)c2)nc2ccc(O)cc12 | 98 | 99% | 0%
17 | C[C@H](Cc1ccc(OCCCCCCOc2ccccc2)cc1)NC[C@@H](O)c1cc(Br)no1.Cl | 94 | 70% | 21%
18 | O=C(/C=C/c1cccc(Cl)c1)NC1CCC(CN2CCC(c3c[nH]c4ccccc34)CC2)CC1 (configuration not stated) | 100 | 82% and 55% | 35% and 42%
19 | CC(Cc1ccc(OCc2ccccc2)c(Cl)c1)NCC(O)c1cccc(C(F)(F)F)c1 (configuration not stated) | 97 | 95% | 0%
20 | CCCc1cc([C@@H](O)[C@@H]2C[C@@H]3CCN2C[C@@H]3CC)c2ccccc2n1 | 100 | 57% | 9%

Row | SMILES | Inhibition [1] [%] | Inhibition [2] | Inhibition [3]
21 | CCCc1c(C(=O)NC2CCC(CN3CCC(c4c[nH]c5ccccc45)CC3)CC2)cnn1-c1ccc(Cl)cc1 (configuration not stated) | 90 | 37% | 53%
22 | COCCNCc1ccc(-c2ccc(CN(C(=O)NC3CCCCC3)C3CCN(Cc4ccccc4)CC3)cc2)cc1.O=C(O)C(F)(F)F | 94 | 84% | 29%
23 | CC[C@H]1CN2CC[C@H]1C[C@H]2[C@H](O)c1cc(-c2cccc(F)c2)nc2ccc(OC)cc12.Cl | 99 | 97% | 34%
24 | O=C(NC1CCC(CN2CCC(c3c[nH]c4ccccc34)CC2)CC1)c1[nH]c(=O)[nH]c(=O)c1F (configuration not stated) | 99 | 59% | 5%
25 | Cc1cc(C(=O)NC2CCN(CC3(c4ccc(Cl)cc4)CCC3)CC2)on1 | 98 | 95% | 5%
26 | O=C(NC1CCC(CN2CCC(c3c[nH]c4ccccc34)CC2)CC1)c1csc(-c2ccc(C(F)(F)F)cc2Cl)n1 (configuration not stated) | 99 | 75% | 32%
27 | Oc1ccc2[nH]cc(C3=CCN(CCc4ccccc4)CC3)c2c1 | 96 | 60% | 11%
28 | CC(Cc1ccc(NC(=O)CCNCc2ccccc2)cc1)NCCc1cccc(Cl)c1 (configuration not stated) | 100 | 100% | 100%
29 | O=C(NC1CCC(CN2CCC(c3c[nH]c4ccccc34)CC2)CC1)c1cc(-c2ccccc2Cl)n(-c2cccc(Cl)c2)n1 (configuration not stated) | 95 | 24% | 58%
30 | CC(NC(C)(C)C)C(O)c1ccc(Cl)c(C(F)(F)F)c1.Cl (configuration not stated) | 97 | 97% | 0%
31 | Oc1ccc2[nH]cc(C3=CCN(Cc4ccccc4)CC3)c2c1 | 94 | 67% | 1%
32 | Oc1ccc(CN2CCN(CCOC(c3ccccc3)c3ccccc3)CC2)cc1Cl | 98 | 77% | 7%
33 | Cc1cccc2[nH]cc(C3CCN(CC4CCC(NC(=O)/C=C/c5ccc(Cl)c(Cl)c5)CC4)CC3)c12.Cl (configuration not stated) | 100 | 97% | 88%
34 | O.Oc1cccc(C2CCCN(CCc3c[nH]c4ccccc34)C2)c1 (configuration not stated) | 93 | 40% | 0%
35 | CC(=O)Nc1ccc(CN2CCC(N(C)c3cc(NC(=O)c4cccc(F)c4)ccn3)CC2)cc1.O=C(O)C(F)(F)F | 85 | 0% | 4%
36 | C/C=C1\CN2CC[C@H]1C[C@H]2[C@H](O)c1ccnc2ccc(OC)cc12 | 100 | 45% | 0%
37 | COC(=O)c1ccc(CC(C)NCC(O)c2ccc3ccc4ccccc4c3c2)cc1.O=C(O)/C=C/C(=O)O (configuration not stated) | 100 | 97% | 21%
38 | O=C(NC1CCC(CN2CCC(c3c[nH]c4ccccc34)CC2)CC1)c1ccc(-c2cc(C(F)(F)F)ccc2Cl)o1 (configuration not stated) | 100 | 34% | 5%
39 | COc1ccc2[nH]cc(C3=CCN(CC4CC4C(=O)c4ccccc4)CC3)c2n1 (configuration not stated) | 95 | 93% | 22%
40 | Cc1[nH]c2ccc(O)cc2c1C1CCN(CC2CCC(NC(=O)/C=C/c3c(Cl)cccc3Cl)CC2)CC1 (configuration not stated) | 100 | 93% | 25%

Row | SMILES | Inhibition [1] [%] | Inhibition [2] | Inhibition [3]
41 | c1ccc(C(OCCC2CCN(Cc3cccc4cccnc34)CC2)c2ccccc2)cc1 | 99 | 99% | 9%
42 | O=C(/C=C/c1ccc(Cl)c(Cl)c1)NC1CCC(CN2CCC(c3c[nH]c4ccc(O)cc34)CC2)CC1 (configuration not stated) | 100 | 100% and 99% | 35% and 38%
43 | CC(=O)Nc1ccc(OCCN(CC(C)(C)C)c2ccc(C#N)c(C(F)(F)F)c2)c(Cl)c1 | 87 | 93% | 0%
44 | COc1ccc(OC)c(C=CC(=O)NC2CCC(CN3CCC(c4c[nH]c5ccccc45)CC3)CC2)c1 (configuration not stated) | 98 | 62% | 43%
45 | C[C@H](Cc1ccc(OCCCCCCOc2ccccc2)cc1)NC[C@H](O)c1cccc(Cl)c1.Cl | 93 | 99% | 21%
46 | Cc1nc2ccccc2n1C1CC2CCC(C1)N2Cc1nccn1-c1ccccc1.O=C(O)C(F)(F)F (configuration not stated) | 94 | 96% | 0%
47 | CC(=O)C1(c2ccccc2)CCN(CCC(NC(=O)c2cc(C(F)(F)F)cc(C(F)(F)F)c2)c2ccc(Cl)c(Cl)c2)CC1.Cl (configuration not stated) | 91 | 82% | 9%
48 | CN(c1ccc(NC(=O)CCOc2ccccc2)cc1)C1CCN(Cc2cccc(O)c2)CC1.O=C(O)C(F)(F)F | 89 | 0% | 18%
49 | CCN1CCC(N2CCC(n3c(C)nc4cc(C(F)(F)F)ccc43)CC2)CC1 | 93 | 16% | 6%
50 | Cc1ccccc1CNCC(O)c1cccc(C(F)(F)F)c1 (configuration not stated) | 99 | 77% | 5%
51 | CC(Cc1ccc(SCCSc2ccccc2)cc1)NCC(O)c1cccc(Cl)c1 (configuration not stated) | 98 | 96% | 4%
52 | COc1ccccc1CC(C)NCC(O)c1cccc(Cl)c1 (configuration not stated) | 97 | 98% | 13%
53 | Cc1[nH]c2cc(Cl)ccc2c1C1=CCN(CCN2CCOc3c(Br)cccc3C2=O)CC1.Cl | 90 | 58% | 1%
54 | COc1cc(NC(=O)c2nn(CCCN3CCC4(CC3)C(=O)NCN4c3ccccc3)cc2-c2ccc(Cl)c(Cl)c2)cc(OC)c1OC | 97 | 75% | 0%
55 | CC[C@H]1C[N+]2([O-])CC[C@@H]1C[C@H]2[C@H](O)c1cc(-c2ccccc2)nc2ccc(OC)cc12 | 99 | 97% | 0%
56 | CC(Cc1ccc(C2=CCNCC2)cc1)NCC(O)c1cccc(C(F)(F)F)c1.Cl (configuration not stated) | 89 | 0% | 27%
57 | CC(C)CNCc1cccc(-c2ccc(CN(C(=O)Nc3ccccc3)C3CCN(Cc4ccccc4)CC3)cc2)c1.O=C(O)C(F)(F)F | 100 | 61% | 41%
58 | Cc1[nH]c2ccc([N+](=O)[O-])cc2c1C1=CCN(C)CC1 | 86 | 68% | 6%
59 | CC[C@H]1CN2CC[C@H]1C[C@H]2[C@H](O)c1cc(-c2ccc(SC)cc2)nc2ccc(OC)cc12.Cl | 98 | 99% | 9%
